# Screening data from PubChem.
# The list is not random: actives were taken first. Their share in the collection is about 2.8%.
# DRD3 agonist = qHTS of D3 Dopamine Receptor Agonist: qHTS; D(3) dopamine receptor (Homo sapiens), P35462; D3R DiscoveRx beta-arrestin cells, luminescence, 90 min; max activation, %; actives 0.58% (n = 410,000); AID 652048, 2013; in the data active = max activation above about 30%; also: 0% is about no effect
# Target sequence (P35462 whole entry, looked up): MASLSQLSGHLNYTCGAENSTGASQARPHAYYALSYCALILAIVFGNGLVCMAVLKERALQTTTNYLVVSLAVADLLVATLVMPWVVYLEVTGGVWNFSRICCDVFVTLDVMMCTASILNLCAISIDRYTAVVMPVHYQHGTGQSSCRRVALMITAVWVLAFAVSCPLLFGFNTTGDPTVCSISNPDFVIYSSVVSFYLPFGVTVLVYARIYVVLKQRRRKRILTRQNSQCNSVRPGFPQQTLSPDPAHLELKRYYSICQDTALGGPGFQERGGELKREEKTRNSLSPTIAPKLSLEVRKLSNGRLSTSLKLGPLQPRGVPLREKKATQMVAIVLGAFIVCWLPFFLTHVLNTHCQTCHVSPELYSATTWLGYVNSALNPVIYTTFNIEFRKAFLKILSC
#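 Cells at 1500/well, incubated overnight, then treated with pinned compounds (dopamine as control) for 90 min at 37 degrees C. DiscoveRx reagent added for 30 - 60 minutes at room temperature; luminescence read.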
# D3 antag = qHTS of D3 Dopamine Receptor Antagonist: qHTS | D(3) dopamine receptor (Homo sapiens), P35462 | AID 652054, 2013 | actives 2.5% (n = 360,000) | D3R cells, DiscoveRx beta-arrestin luminescence, antagonist mode; stronger effect = lower value | max response, negative = inhibition, %; in the data active = max response below about -50%; inconclusive = no clear call, values can overlap the other calls; also: % is scaled to controls: 0 for no effect and ±100 for the full control effect
#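 Cells plated overnight at 1500 cells/well, then exposed to library compounds with dopamine controls for 90 minutes at 37 degrees C. DiscoveRx reagent added for 30–60 minutes at room temperature; luminescence read, quantitative HTS format.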
# RGS4 inhibitor = Inhibitors of Regulator of G Protein Signaling (RGS) 4: qHTS; Potency, µM (highest dose often 114 µM), for the others: at the top dose activity change, negative = inhibition, most hits filed as inhibitors; actives 0.039% (n = 390,000); Transcreener GDP fluorescence polarization, RGS4-accelerated GTP hydrolysis; active = well fitted inhibition curve with a large enough effect; inconclusive = small, poorly fitted or top-dose-only effect; inactive = no such curve, though single readings can be large or run the other way; also: potency is read from the fitted curve at half-maximal effect; % is scaled to controls: 0 for no effect and ±100 for the full control effect; nearly all actives have a fitted effect of over 75% in size
# Target sequence (P49798 whole entry, looked up): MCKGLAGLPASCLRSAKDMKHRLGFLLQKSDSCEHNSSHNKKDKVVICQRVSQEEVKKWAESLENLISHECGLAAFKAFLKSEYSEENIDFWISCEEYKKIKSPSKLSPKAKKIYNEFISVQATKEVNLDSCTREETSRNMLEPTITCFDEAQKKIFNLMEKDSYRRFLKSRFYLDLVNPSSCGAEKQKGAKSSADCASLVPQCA
#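 MLSMR compounds (23 nl, pin-transferred) preincubated 10 min at room temperature with a 500nM (2x) first reagent, then RGS4 at 900nM (2x) plus Transcreener GDP mix added; fluorescence polarization (620/688 nm) read before and after 90 min at 30 °C.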
# PI4K2A block = qHTS for small molecular inhibitors of PI4K2A | Phosphatidylinositol 4-kinase type 2-alpha (Homo sapiens), Q9BTU6 | purified PI4K2A, ADP-Glo luminescence, 1 h; stronger effect = lower value | activity change, negative = inhibition, % at 76.9 µM | actives 0.13% (n = 420,000); in the data active = activity change below about -50%; inconclusive = mostly about -30% to -49%;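 also: -100% = wells without enzyme as full effect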
#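 Compounds are screened against recombinant PI4K2A using PI as substrate and ATP, the latter dispensed at 300 microM. Reactions run one hour at ambient temperature before ADP-Glo detection; full inhibition defined by wells lacking enzyme.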
# LDHA block = qHTS assay for inhibitors of human lactate dehydrogenase | L-lactate dehydrogenase A chain (Homo sapiens), P00338 | purified LDHA, NADH/diaphorase-resazurin fluorescence; stronger effect = lower value | activity change, % (values are at about 110 or 230 µM) | actives 0.15% (n = 480,000); in the data active = activity change below about -30%; inconclusive = mostly about -25% to -30%;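 also: plate controls were DMSO wells for no effect and wells without enzyme for full effect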
#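 Resorufin fluorescence (ex540/em590), read at 0 and 20 min after diaphorase/resazurin addition, reports the NADH left after a 5 min room-temperature reaction of 2 nM human LDH5 with 0.06 mM NADH and 0.2 mM pyruvate.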
# Akt phos inh = HTS Assay for Inhibitors of Akt Phophorylation: Primary Screen | Neuro2A IGF-stimulated pAkt S473 HTRF, 20 min; stronger effect = lower value | activity change, % for hits at 50 µM | actives 0.32% (n = 360,000) | AID 651550, 2012; in the data active = activity change below about -80%; inconclusive = mostly about -51% to -80%; also: % is scaled to controls: 0 for no effect and ±100 for the full control effect
#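 Neuro2A cells (4,500/well, DMEM with 0.5% FBS) were treated with compound at a single 50 µM final concentration, stimulated with 6 nM IGF for 20 min at 37 °C, and lysed. Phospho-Akt Ser473 was read by HTRF as 665/615 ratio ×10^4.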
# The depositor's hits bear a star; i = inactive; ? = inconclusive; · = not tested or not shown; ! = not active in a repeat; [ ] = remark or other dose.
SMILES,DRD3 agonist,D3 antag,RGS4 inhibitor,PI4K2A block,LDHA block,Akt phos inh
CCSc1nnc(NC(=O)c2ccccn2)s1,-2,-84*,-13%,?,5,i
O=C(NNC1=Nc2ccccc2SC1)c1ccc(Cl)cc1,-20,-73*,-16%,5,-3,i
COC(=O)c1cc(NC(=O)c2ccccc2OC)c(F)cc1F,·,·,·,·,-1,·
CCOc1ccc(-c2[nH]ncc2-c2ccc(OC)cc2)c(O)c1,·,·,·,·,-15,·
COc1cc(OC)c2c(C)c(CC(=O)Nc3ccc(F)cc3)c(=O)oc2c1,·,·,·,·,-1,·
CCN(CC)C(CNS(=O)(=O)c1cccs1)c1ccsc1 (centres undefined),·,·,·,·,-5,·
CN1CCN(c2ccc([N+](=O)[O-])c(-n3nc(-c4ccc(Cl)cc4)c4ccccc4c3=O)c2)CC1,·,·,·,·,5,·
Cc1cc(Br)ccc1NC(=O)CNC(=O)Cn1ncc(Cl)c(Cl)c1=O,-15,-83*,9%,-3,0,i
C#CC(C)(CC)NC(=O)Cc1ccccc1 (centres undefined),·,·,·,·,-17,·
CCC(=O)N1CCc2cc(S(=O)(=O)NC(C(=O)NCc3ccccc3)C(C)C)ccc21 (centres undefined),-4,-77*,59%,24,-17,i
COc1cccc(C2NC(c3cccc(OC)c3O)C(C)C(=O)C2C)c1O (centres undefined),30*,13,-6%,-1,9,i
COc1ccc(C(=O)NCC(=O)NCC2COc3ccccc3O2)cc1 (centres undefined),0,-52*,-11%,-11,3,i
CCCCOc1ccc(OCCCN2CCOCC2)cc1,87*!,5,14%,4,-5,·
Cc1ccc(-n2c(SCC(=O)Nc3cccc(S(N)(=O)=O)c3)nc3ccccc32)cc1,44*,52,-36%,-4,-2,i
Cc1ccc(SCC(=O)NC2(C#N)CCCCC2)nc1,·,·,·,·,-25,·
Cc1ccc(C(=O)Nc2cc(NC(=O)c3ccc(C)c(C)c3)cc(C(=O)O)c2)cc1C,·,·,·,·,7,·
CCc1ccc(S(=O)(=O)/N=C2\C=C(NS(=O)(=O)c3ccccc3)C(=O)c3ccccc32)cc1,-13,?,-7%,-50*,11,i
CCCCCCNC(=S)Nc1ccccc1,·,·,·,·,5,·
CC(CN(C)Cc1ccccc1)OC(=O)c1cccs1 (centres undefined),-5,-76*,-2%,-3,10,i
O=C(Nc1ccccc1)C1=C(c2ccccc2)S(=O)(=O)CCO1,·,·,·,·,5,·
COc1ccc(C(NC(=O)C2CCN(CCOc3ccc(Cl)cc3Cl)CC2)c2cccs2)cc1 (centres undefined),61*,255,·,-5,-2,i
CCOC(=O)C1CCN(C/C=C/c2ccccc2[N+](=O)[O-])CC1,-12,-56*,-34%,0,-9,i
COc1ccc(Nc2nc(N3CCCCC3)nc(N3CCCCC3)n2)c(OC)c1,-16,27,-25%,-3,0,i
O=[N+]([O-])c1ccc(S(=O)(=O)NCC(c2ccco2)N2CCc3ccccc3C2)cc1 (centres undefined),-4,-57*,-2%,-6,-7,i
Cc1nn2c(N3CCN(C)CC3)c3c(nc2c1-c1ccccc1)CCCC3,-12,-50*,-15%,-3,1,i
SMILES,DRD3 agonist,D3 antag,RGS4 inhibitor,PI4K2A block,LDHA block,Akt phos inh
O=[N+]([O-])c1cccc(CN2CCN(c3cccc4[nH]ccc34)CC2)c1,-6,-97*,40%,1,2,i
CC1CCN(C(=O)c2ccc(NC3=C(Cl)C(=O)N(Cc4ccccc4)C3=O)cc2)CC1,-33,-53*,-27%,-3,6,i
O=C(COc1c(F)c(F)c(F)c(F)c1F)N1CCC(c2nc3ccccc3o2)CC1,·,·,·,·,-3,·
CC(C)Nc1nc(C(=O)Nc2ccccc2O)cs1,·,·,·,·,-5,·
CCOCCOC(=O)c1nc2ccccc2nc1Nc1ccc(C)cc1C,·,·,·,·,-8,·
O=C(COc1cccc2ccccc12)NNC(=O)CSCCO,-3,-50*,-5%,11,-1,i
O=C(OCc1nc2ccccc2o1)c1cc(S(=O)(=O)N2CCCCC2)ccc1Cl,·,·,·,·,2,·
Cc1ccc(CN(C(=O)c2ccc(C(N)=O)s2)C2CC2)o1,·,·,·,·,5,·
COc1ccc(Nc2cc(C)nc(Nc3ccc(NC(=O)C(C)(C)C)cc3)n2)cc1,·,·,·,·,7,·
COc1ccc(OC)c(N/C=C/C(=O)c2ccccc2)c1,8,-22,-13%[56.9 µM],-52*,4,i
COc1ccc(CNC(=O)COC(=O)Cc2ccc(Cl)cc2Cl)cc1,13,-80*,32%,-9,-2,i
Cc1cc(C(=O)CSc2nnc(CN3CCCC3)n2-c2ccccc2)c(C)n1C1CC1,·,·,·,·,-8,·
Cn1ncc2c(N3CCN(c4ccccc4F)CC3)ncnc21,30*!,29,2%,-9,-3,i
Cc1ccc(NC(=O)CSc2n[nH]c(=O)c3cc(-c4ccco4)nn23)cc1F,·,·,·,·,9,·
NNC(=O)CN1C(c2cccc(Cl)c2)=Nc2ccc(Br)cc2C1c1ccccc1 (centres undefined),-10,?,15%[56.9 µM],0,-18,i
CC(=O)Nc1ccc(-n2c(=O)c3ccccc3c3ccccc3c2=O)cc1,-13,-88*,-6%,0,-7,i
O=C(c1ccc(F)cc1)C1CCN(CCn2c(=O)[nH]c3ccccc3c2=O)CC1,-58,-51*,-5%[56.9 µM],2,0,i
CCOc1cc(CNc2ccc(O)cc2)ccc1OCc1ccc(Cl)cc1,4,·,?,-55*,29,·
Cn1c(=O)n(CCOc2ccc(Cl)cc2Cl)c2ccccc21,2,7,-11%,-6,-6,i
COc1ccc(-c2cc(C(=O)NC(C)(C)C)c3ccccc3n2)c(OC)c1,·,·,·,·,6,·
